Laboratory results reported in PubChem BioAssay (NCI).
Compounds without any hit were thinned out: in the full panel of roughly 83,000, 20% have a hit.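 A percent growth of 40 corresponds to 60% growth inhibition; 0 means no net growth; -100 means all cells died. Active threshold: below 10.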 A number with no mark means an inactive call. Activity calls are given as the source filed them.

Key:
Experiment in all cases: NCI-60 one-dose screen, 48 h (100 = growth as untreated, 0 = no growth, -100 = all killed)
DU-145 prostate = details: 10 µM unless noted
K-562 leukemia = details: 10 µM unless noted
MALME-3M melanoma = details: 10 µM unless noted
RXF 393 renal = details: 10 µM unless noted
SF-295 CNS = details: 10 µM unless noted
UACC-257 melanoma = details: 10 µM unless noted
HCT-15 colon = details: 10 µM
HT29 colon = details: 10 µM unless noted
SNB-75 CNS = details: 10 µM unless noted
SNB-19 CNS = details: 10 µM unless noted
PC-3 prostate = details: 10 µM unless noted
SK-MEL-5 melanoma = details: 10 µM unless noted
LOX IMVI melanoma = details: 10 µM unless noted
A498 renal = details: 10 µM unless noted
HL-60(TB) leukemia = details: 10 µM unless noted
MOLT-4 leukemia = details: 10 µM
T-47D breast = details: 10 µM unless noted
BT-549 breast = details: 10 µM
HCC-2998 colon = details: 10 µM unless noted
CAKI-1 renal = details: 10 µM unless noted

`CCCCCCCCCCCCOc1ccc(C(=O)Oc2ccc(CSP3(=O)OCC4OC(n5cnc6c(N)ncnc65)C(F)C4OP(=O)(O)OCC4OC(n5ccc(=O)[nH]c5=O)C(F)C4O3)cc2)cc1` (stereo unspecified) gave a growth (DU-145 prostate) of 103%, a growth (K-562 leukemia) of 52.1% and a growth (MALME-3M melanoma) of 114%. It also gave a growth (RXF 393 renal) of 60.8%, a growth (SF-295 CNS) of 110% and a growth (UACC-257 melanoma) of 31.4%. The growth (HCT-15 colon) was 101%, the growth (HT29 colon) was 78.8% and the growth (SNB-75 CNS) was 107%. It also gave a growth (SNB-19 CNS) of 101%, a growth (PC-3 prostate) of 100% and a growth (SK-MEL-5 melanoma) of 109%. For the same compound, the growth (LOX IMVI melanoma) was 85.9%, the growth (A498 renal) was 71.3% and the growth (HL-60(TB) leukemia) was -18.4% (active). It also gave a growth (MOLT-4 leukemia) of 68.3%, a growth (T-47D breast) of 88.5% and a growth (BT-549 breast) of 81.6%. The growth (HCC-2998 colon) was 105%.
For `C/C(=C\c1cc(C(F)(F)F)n(-c2ccc(N)cc2)n1)[C@@H]1C[C@@H]2O[C@]2(C)CCC[C@H](C)[C@H](O)[C@@H](C)C(=O)C(C)(C)[C@@H](O)CC(=O)O1`, the growth (DU-145 prostate) was -23.9% (active), the growth (K-562 leukemia) was 6.37% (active) and the growth (MALME-3M melanoma) was 58.1%. For the same compound, the growth (RXF 393 renal) was -8.53% (active), the growth (SF-295 CNS) was 2.01% (active) and the growth (UACC-257 melanoma) was 26.6%. The growth (HCT-15 colon) was 9.88% (active), the growth (SNB-75 CNS) was -16.2% (active) and the growth (SNB-19 CNS) was 21.1%. The growth (PC-3 prostate) was 9.42% (active), the growth (LOX IMVI melanoma) was 4.2% (active) and the growth (CAKI-1 renal) was 25.3%. For the same compound, the growth (A498 renal) was -0.114% (active), the growth (HL-60(TB) leukemia) was 0.265% (active) and the growth (MOLT-4 leukemia) was 4.35% (active). The growth (T-47D breast) was 12.8%, the growth (BT-549 breast) was -2.85% (active) and the growth (HCC-2998 colon) was 8.18% (active).
`CCCCCCCCCCOc1ccc(C(=O)Oc2ccc(CSP3(=O)OCC4OC(n5ccc(=O)[nH]c5=O)C(F)C4OP(=O)(O)OCC4OC(n5cnc6c(N)ncnc65)C(F)C4O3)cc2)cc1` (stereo unspecified) was tested, and the growth (DU-145 prostate) was 106%, the growth (K-562 leukemia) was 66.1% and the growth (MALME-3M melanoma) was 110%. It also gave a growth (RXF 393 renal) of 72.6%, a growth (SF-295 CNS) of 105% and a growth (UACC-257 melanoma) of 21.3%. It also gave a growth (HCT-15 colon) of 105%, a growth (HT29 colon) of 79.3% and a growth (SNB-75 CNS) of 102%. The growth (SNB-19 CNS) was 103%, the growth (PC-3 prostate) was 103% and the growth (SK-MEL-5 melanoma) was 111%. The growth (LOX IMVI melanoma) was 85.3%, the growth (A498 renal) was 6.69% (active) and the growth (HL-60(TB) leukemia) was -12.8% (active). The growth (MOLT-4 leukemia) was 68.4%, the growth (T-47D breast) was 96.4% and the growth (BT-549 breast) was 87.7%. It also gave a growth (HCC-2998 colon) of 102%.
